Pf Dd2 growth – Plasmodium falciparum Dd2 growth inhibition; P. falciparum Dd2 growth, SYBR Green, 72 h; Potency, µM (doses to about 28.9 µM), without a hit: at the highest dose activity, negative = inhibition, hits mostly inhibitors; 120,000 tested, 4.3% active; active = well fitted inhibition curve with a large enough effect;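 also: plate controls were DMSO vehicle for no effect and reference drug for full effect; nearly all actives have a fitted effect of over 65% in size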
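Infected erythrocytes (Dd2, 0.3% parasitemia, 2.5% hematocrit final) are added to compound in RPMI-1640/Albumax II medium, grown 72 h at 37C in low oxygen, then lysed with saponin/Triton-X containing SYBR Green and read by fluorescence.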
Numbers without * were called inactive; i = inactive; [ ] = dose if it differs, or a comment. Only a selection was taken, and hits are over-represented in it overall. Potency is read from the fitted curve at half-maximal effect.

SMILES | Pf Dd2 growth
O=C(c1cnccn1)N1CCCCCCn2c(nnc2-c2ccc(F)cc2)CC1 | -3%
Cc1ccc2oc(N3CCCC4(CCC(=O)N(Cc5cccnc5)C4)C3)nc2c1 (stereo not given) | -8%
COc1cc(NC(=O)O[C@@H]2CC[C@]3(C)C(CC[C@@H](O)[C@H]3CC(=O)N3CCCC3)[C@]2(C)CO)cc(OC)c1OC (stereo not given in full) | i
O=C(Cc1ccccc1Cl)N1CCC(Cc2nc(-c3ccc(F)cc3)no2)CC1 | 23%
O=C1NCc2ccccc2CC12CCCN(Cc1c(F)cccc1Cl)C2 (stereo not given) | -20%
CN(C)[C@H]1CCCCN(C(=O)c2cn(CCN3CCNCC3)nn2)C1 | -1%
O=[S+]1([O-])NC2(CCN(Cc3ccncc3)CC2)COc2ccccc21 | 11%
CCN(CC)[C@H]1C[C@@H](Cc2cc(CCO)on2)C1(C)C | 28%[44.1 µM]
COCC(=O)Nc1ccc([C@H]2OCC(=O)N(Cc3cccnc3)[C@@H]2CO)cc1 | 14%[44.1 µM]
Cc1oc2c(c1C(=O)N(C)CCc1ccccn1)CN(Cc1cccc(F)c1)CC2 | -26%
Cc1c(Cl)cccc1-n1ncc(C(=O)N2CCOCC2)c1C1CCN(C(=O)OC(C)(C)C)CC1 | -6%
CCc1cccc(NC(=O)Nc2csc3c2CCCC3)c1 | 10µM*
COCC(=O)N1CC[C@@H](CC(=O)O)[C@@H](CC2=NCCc3ccc(C)cc32)C1 | 1%[44.1 µM]
O=C(CCCCCn1c(=O)[nH]c2ccccc2c1=O)NCc1ccc(Cl)cc1 | i
CC(C)CCN1C(=O)CC[C@]2(C(=O)NC3CC3)CCCC[C@@H]12 | 25%
CCOc1ccc(-c2nnc(Nc3ccc(S(N)(=O)=O)cc3)c3ccccc23)cc1 | 13%
COCC(=O)N1CCC2(CC1)OC(=O)N(Cc1cccnc1)C2(C)c1ccccc1 (stereo not given) | -2%[44.1 µM]
CN1CCc2[nH]nc(C(=O)N[C@H](c3ccccn3)C3CC(O)C3)c2C1 (stereo not given in full) | -6%
CCCN1CCCC12Cc1ccccc1CN(C(=O)CCNC(C)=O)C2 (stereo not given) | -9%
O=C1CCN(C(=O)c2ccsc2)CCCC(c2nc(-c3cccnc3)no2)CCN1 (stereo not given) | i
O=C(c1ccccc1F)N1CC(Oc2ccc(F)c(F)c2)C1 | -21%
CC1(COc2ccccc2)COc2ccc(C(=O)NCc3cccnc3)cc2N1 (stereo not given) | -20%[44.1 µM]
CCOc1ccc(S(=O)(=O)N2CCc3nc4cc[nH]n4c(=O)c3C2)cc1 | 8%[5.79 µM]
COc1cc(Br)c(/C=C(\C#N)c2nc3ccccc3[nH]2)cc1OC | -12%
O=C(Nc1ccc2c(c1)CCC2)C1CCN(C(=O)c2ncn3c2COC(c2ccc(F)cc2)C3)CC1 (stereo not given) | i
SMILES | Pf Dd2 growth
O=C(Cc1cccs1)N1CC[C@H]2COC(=O)N2c2cc(F)ccc2C1 | -11%[44.1 µM]
CC1=C(C(=O)OC(C)C)C(c2ccccc2F)N2C(CC(=O)N3CCCC3)=CSC2=N1 (stereo not given) | i
Cc1c(C(=O)Nc2cc(F)ccc2F)sc2nc(-c3ccc(F)cc3)cn12 | i
COc1cc(F)ccc1-c1ccnc2nc(C3CCCCC3)nn12 | -17%
CCc1ccccc1N1CC(c2nc3ccccc3n2CCCCOc2ccccc2OC)CC1=O (stereo not given) | -11%
Cc1ccc(-c2nnc(SCCOc3ccccc3)o2)cc1 | 6%
COc1ccc(Cl)cc1-c1ccc2c(c1)C(=O)N1C[C@H](O)C[C@H]1C(=O)N2 | -5%[44.1 µM]
CCOC(=O)C1CCN(C(=O)c2cc3ccc4cccnc4c3[nH]2)CC1 | 16%
Cc1cccc(N(C)C(=O)Cn2nc3n(c2=O)CCCC3)c1 | 19%
CCOC(=O)N1CCN(Cc2cccc(OCC(O)CN3CCOCC3)c2)CC1 (stereo not given) | 1%
OCCNc1ncnc2ccc(-c3cccc(O)c3)cc12 | 8.9µM*
O=C(c1ccc(Cl)cc1)N1CC2(CCCN2Cc2ccc(Cl)cc2)Cc2ccccc21 (stereo not given) | 10µM*
CCN(CC)CCCNc1oc(/C=C/c2ccc(OC)c(OC)c2)nc1C#N | 2.5µM*
O=C(c1c(OCC2CC2)cc(=O)n2c1CCOCC2)N1CCOCC1 | 13%
CN(C)c1ccc(CN2CCC3(C2)C(=NC2CCCCC2)NC(=O)N3c2cc(F)cc(F)c2)cc1 (stereo not given) | 10µM*
Cc1cc(C)c(NC(=O)C(C)n2c(=O)cc(-c3ccccc3)c3c(C)nn(C)c32)c(C)c1 (stereo not given) | 20%
CCOC(=O)C(C)NC(=O)c1c(C)oc2ncn(CC(C)C)c(=O)c12 (stereo not given) | 12%
Cc1cc(C)c(NC(=O)CN2C(=O)c3cccnc3Sc3ccccc32)c(C)c1 | -27%
Cc1ccccc1[C@H]1C[C@@H](O)[C@@H](O)[C@@H]1NS(=O)(=O)c1cccc(C#N)c1 | -24%[44.1 µM]
O=C1CC(c2ccccc2)N(Cc2ccc(C(F)(F)F)cc2)CCCCCN1 (stereo not given) | -13%
COc1ccc(C(Nc2ccccn2)c2ccc3ccc(C)nc3c2O)cc1C (stereo not given) | 21%
COc1ccccc1-c1ccc2ncc(Nc3ccccc3)n2n1 | 7.9µM*
C[C@]1(O)CCN(C(=O)Cc2ccc(-n3cnnn3)cc2)C[C@@H]1O | -6%
Cc1cc(C)c(CNC(=O)c2cc(-c3ccccc3F)cc3c2OCCN3C(C)C)c(=O)[nH]1 | -13%
CN(CCC(O)c1ccccc1)Cc1cn(-c2ccccc2)nn1 (stereo not given) | 8.9µM*
SMILES | Pf Dd2 growth
O=S(=O)(c1ccc(F)cc1)N1CCC(n2cnnc2C2CC2)CC1 | i
Cc1ccc(N2C(=O)c3n[nH]c(C)c3C2c2ccc(C(C)C)cc2)cc1 (stereo not given) | i
O=C(NC1CCCN(c2cc(-c3ccccc3)[nH]n2)C1)c1cc(F)ccc1Cl (stereo not given) | i
CCN1CCN(C(=O)c2ccc3c(c2)N(Cc2ccccc2F)C(=O)c2ccccc2S3=O)CC1 (stereo not given) | 0.28µM*
COc1ccc(C(=O)N2CCCN(c3cc(-c4ccc(F)cc4)[nH]n3)CC2)c(C)c1 | i
CC1CN(c2ccccc2C#N)C(=O)CN1C(=O)c1ccc2c(c1)OCCO2 (stereo not given) | 2%
CCCNC(=O)N1CCCC(c2noc(COCC)n2)C1 (stereo not given) | 33%
Cc1cc(N2CCN(C)CC2)nc2ccc(NC(=O)c3ccc(C(C)(C)C)cc3)cc12 | 6.3µM*
COCCN1CC(CO)C2(CCN(C(=O)COc3ccccc3)CC2)C1 (stereo not given) | -19%
COc1cc(CN2CCC3(CC2)Cc2ccccc2CNC3=O)cc(OC)c1 | -30%
Cn1ncc2c(C(=O)NCCc3ccc(Cl)cc3)cc(-c3ccc([S+](C)(=O)[O-])cc3)nc21 | -19%
COCCN1C(=O)c2ccccc2C(C(=O)Nc2nc(C(=O)OC)c(C(C)C)s2)C12CCCC2 (stereo not given) | 11µM*
Cc1ccc2c(C(=O)NCCc3cccnc3)cc(NC(=O)C(C)C)cc2n1 | -12%
CCn1c(CC2CCN(S(=O)(=O)c3cccc(C)c3)CC2)nn(C)c1=O | i
COc1cccc(CN2CCc3c(cc(C(=O)Nc4ccccc4)n3C)C2)c1 | 1.1µM*
O=C1CC(c2ccccc2)N(C(=O)CNC(=O)c2cc(-c3ccc(F)cc3)n[nH]2)CCCCCN1 (stereo not given) | i
Cc1cccc(N2C(=O)CSC23C(=O)N(Cc2cccc(C(F)(F)F)c2)c2ccccc23)c1 (stereo not given) | 10µM*
O=C(NCc1ccncc1)c1nc(-c2cccnc2)c2cnccn12 | -1%
COCc1nc(CCNS(=O)(=O)c2ccc(F)cc2)no1 | 49%
CN1CC(=O)N(C2CCCNC2)Cc2c(NC3CCN(Cc4ccccc4)CC3)ncnc21 (stereo not given) | -3%

Bioassay records as filed in PubChem BioAssay.
